Experiments:
[1] = test system: Vero E6 infected with SARS-CoV-2; assay: morphology score (similarity to uninfected cells); higher = more like uninfected cells; details: 24 h
[2] = test system: Vero E6 infected with SARS-CoV-2; assay: SARS-CoV-2 infection rate relative to infected DMSO; higher = more infection, active = 60 or less; details: 24 h

SMILES	morphology score [1]	SARS-CoV-2 infection rate [2]
COc1ccccc1N1CCN(CCN2C(=O)CC3(CCCC3)CC2=O)CC1 (10 µM)	-0.291	116% (inactive)
OC[C@H]1O[C@@H](O[C@@H]2[C@H](O)[C@@H](O)[C@H](O[C@H]3[C@H](O)[C@@H](O)C(O)O[C@@H]3CO)O[C@@H]2CO)[C@H](O)[C@@H](O)[C@H]1O (stereo partly specified) [4-galactosyllactose] (10 µM)	-0.0673	114% (inactive)
NC(=O)[C@@H](CC1CC1)[C@@H](CCC(F)(F)F)C(=O)N[C@H]1N=C(c2ccccc2)c2cccc(F)c2NC1=O (10 µM)	0.179	102% (inactive)
Fc1ccc(-c2cncc(CN3CCN(c4cccc5c4OCCO5)CC3)c2)cc1 [adoprazine] (10 µM)	0.131	101% (inactive)
O=c1cc(-c2ccc(O)cc2)oc2cc(O)cc(O)c12 [apigenin] (10 µM)	0.129	104% (inactive)
CNC[C@@H]1CC[C@@H](N)[C@@H](O[C@H]2[C@H](O)[C@@H](O[C@H]3OC[C@](C)(O)[C@H](NC)[C@H]3O)[C@H](N)C[C@@H]2N)O1 [micronomicin] (10 µM)	0.0697	96% (inactive)
O=c1cc[nH]c(=S)[nH]1 [2-thiouracil] (10 µM)	0.0168	108% (inactive)
CC(C)(c1ccc(O)cc1)c1ccc(O)cc1 [bisphenol-A] (10 µM)	0.0642	106% (inactive)
O=C(NS(=O)(=O)c1ccc(Br)s1)c1ccc(Cl)cc1Cl [tasisulam] (10 µM)	0.161	109% (inactive)
CCC1=C[C@@H]2CN3CCc4c([nH]c5ccccc45)[C@@](C(=O)OC)(C2)[C@@H]13 [catharanthine] (10 µM)	0.119	110% (inactive)
CC1(C)OC2(C)C(O)CC1CC2O (stereo unspecified) [epomediol] (10 µM)	0.173	100% (inactive)
CN(C)/N=N/c1[nH]cnc1C(N)=O [dacarbazine] (10 µM)	0.135	87% (inactive)
O=c1cc(N2CCOCC2)oc2c(-c3cccc4c3sc3ccccc34)cccc12 (0.833333 µM)	0.352	68% (inactive)
Cc1cc(N2CCOCC2)cc2[nH]c(-c3c(NC[C@@H](O)c4cccc(Cl)c4)cc[nH]c3=O)nc12 (0.833333 µM)	0.0224	110% (inactive)
COc1cc(-c2ncn(/C=C\C(=O)OC(C)C)n2)cc(C(F)(F)F)c1 (10 µM)	-0.358	114% (inactive)
O=C1CCC(N2C(=O)c3ccccc3C2=O)C(=O)N1 (stereo unspecified) [thalidomide] (10 µM)	-0.223	104% (inactive)
CC(=O)Oc1ccccc1C(=O)O [aspirin] (10 µM)	-0.027	98% (inactive)
CC(C)[C@H](N)C(=O)OCCOCn1cnc2c(=O)nc(N)[nH]c21 [valaciclovir] (10 µM)	-0.0293	116% (inactive)
Nc1nc2c(ccc3ccccc32)s1 (10 µM)	-0.0747	102% (inactive)
[N-]=[N+]=CC(=O)CC[C@H](N)C(=O)O [6-diazo-5-oxo-L-norleucine] (10 µM)	0.196	93.5% (inactive)
O=C([O-])c1ccccn1.O=C([O-])c1ccccn1.O=C([O-])c1ccccn1.[Cr+3] [chromium-picolinate] (10 µM)	-0.0147	112% (inactive)
Cn1c(=O)cnn(CCCCN2CCN(c3ncccn3)CC2)c1=O (10 µM)	-0.0383	115% (inactive)
CC[C@@H]1C(=O)N(C)c2cnc(Nc3ccc(C(=O)NC4CCN(C)CC4)cc3OC)nc2N1C1CCCC1 (10 µM)	-0.305	104% (inactive)
CNC(=O)c1ccc(Nc2ncc(C(F)(F)F)c(NCc3nccnc3N(C)S(C)(=O)=O)n2)cc1 [defactinib] (0.833333 µM)	0.0478	100% (inactive)
NC[C@@H](O)CC(=O)O [aminohydroxybutyric-acid] (10 µM)	0.226	92% (inactive)
CN(C)CCCOc1nn(Cc2ccccc2)c2ccccc12 [benzydamine] (10 µM)	0.4	70.5% (inactive)
COc1cccc(-n2nc(C(=O)O)cc2-c2ccc(C3CCCCC3)c(Cl)c2)c1 (10 µM)	0.0895	102% (inactive)
Cc1ccc(C(=O)N(CCCN)[C@@H](c2oc3cc(Cl)ccc3c(=O)c2Cc2ccccc2)C(C)C)cc1 (0.833333 µM)	-0.422	115% (inactive)
